This is an account of results in PubChem BioAssay (EPA / NIEHS).

Inconclusive results are not listed. The source made the active and inactive calls. The calls were made as follows, unless noted: active = hit-call score of the fitted dose curve at least 0.9, where 1 is the maximum; inactive = score below 0.9.

For assay [1], the target named is bovine Estrogen Receptor (ER), ESR1 (gene 407238) (UniProt P49884). The experiment in a line: NVS_NR_bER: NovaScreen (NVS) Nuclear Receptor Binding Assay for bovine Estrogen Receptor (ER) (AID 2283345; active = hit-call score of the fitted dose curve at least 0.9, where 1 is the maximum;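 also: actives lower the bound radioligand count which means they displace the ER ligand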). The essentials: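 Bovine uterine membranes; tritiated or iodinated radioligand; competitive displacement; 18 h; scintillation read; DMSO negative control; 25 uM duplicates, then concentration series for actives.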

For assay [2], the target named is Estrogen receptor (Homo sapiens) (UniProt P03372). The assay is described as follows: NVS_NR_hER: NovaScreen (NVS) Nuclear Receptor Binding Assay for human Estrogen Receptor (ER) (AID 2283348; active = hit-call score of the fitted dose curve at least 0.9, where 1 is the maximum). The essentials: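 Scintillation signal from bound radioligand was measured 18 hours after chemical addition to cell-free MCF7 protein extracts, with DMSO as baseline. Activity was scored as signal loss; compounds ran first at 25 uM in duplicate.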

Assay [3] addresses Cellular tumor antigen p53 (Homo sapiens) (UniProt P04637). The experiment in a line: TOX21_p53_BLA_p2_ratio: Tox21 HCT-116 p53 Agonism Beta-lactamase Assay, Ratio, Phase 2 (AID 2283592; active = hit-call score of the fitted dose curve at least 0.9, where 1 is the maximum). The essentials: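 In this cell-based reporter format, HCT116 cells were dosed with chemicals delivered from DMSO by 217-fold dilution and incubated 16 h at 37C. Emission at 460 and 530 nm after 2 h CCF4-AM loading provided the ratio, fitted upward versus DMSO.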

Assay [4] has the same target. The experiment in a line: TOX21_p53_BLA_p5_ratio: Tox21 HCT-116 p53 Agonism Beta-lactamase Assay, Ratio, Phase 5 (AID 2283599; active = hit-call score of the fitted dose curve at least 0.9, where 1 is the maximum). The essentials: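 Beta-lactamase reporter ratio (blue 460 nm over green 530 nm, 405 nm excitation) after 2 h CCF4-AM loading, in HCT-116 cells exposed 16 h at 37 C to compounds pinned at 217-fold dilution. Increases relative to DMSO baseline scored.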

A short description of assay [5]: TOX21_p53_BLA_p5_viability: Viability Assessment in the Tox21 HCT-116 p53 Agonism Beta-lactamase Assay, Phase 5 (AID 2283600; active = hit-call score of the fitted dose curve at least 0.9, where 1 is the maximum). The essentials: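 Compounds, pinned from DMSO at 217-fold dilution, were left on the cells for 16 h. The viability endpoint was ATP content measured by CellTiter-Glo luminescence, where falling signal reflects cytotoxicity.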
In assay [6] the target is Cellular tumor antigen p53 (Homo sapiens) (UniProt P04637). The assay is described as follows: TOX21_p53_BLA_p4_ratio: Tox21 HCT-116 p53 Agonism Beta-lactamase Assay, Ratio, Phase 4 (AID 2283601; active = hit-call score of the fitted dose curve at least 0.9, where 1 is the maximum). Summed up: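 Signal is the blue/green (460nm/530nm) ratio of cleaved versus uncleaved CCF4-AM substrate, read after 2 h substrate loading. Cells were HCT116 carrying the p53-responsive beta-lactamase reporter, dosed 16 h at 37C, 5% CO2; CellTiter-Glo measured in parallel.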

For assay [7], the target named is CCAAT/enhancer-binding protein beta (Homo sapiens) (UniProt P17676). The experiment in a line: ATG_C_EBP_CIS: Attagene CIS-FACTORIAL HepG2 Assay for human CCAAT/Enhancer Binding Protein (C/EBP) beta (AID 2282927). Conditions: HepG2 Attagene cis-factorial transcription factor reporter; actives raise or lower the signal. The essentials:
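Changes in reporter mRNA, rather than exogenous chimeric receptor activity, reflect native C/EBP signalling in transfected HepG2 cells dosed for 24 h; transcripts are detected by RT-PCR and capillary electrophoresis.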

Assay [8] can be described thus: ATG_CMV_CIS: Attagene CIS-FACTORIAL HepG2 Assay for human CMV (Internal Marker) (AID 2282928).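 Also: endpoint acts as a background internal control marker rather than a target.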 Conditions: HepG2 CMV promoter reporter, transcription factor profiling; actives raise or lower the signal. Summed up:
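Endogenous transcription factor activity read in HepG2 via transfected cis-promoter reporter units. After 24 h dosing, reporter mRNA measured by RT-PCR/capillary electrophoresis; gain or loss of signal fit relative to DMSO.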

A short description of assay [9]: ATG_AP_2_CIS: Attagene CIS-FACTORIAL HepG2 Assay for human Activator Protein 2 (AP-2) (AID 2282932). Conditions: HepG2 AP-2 cis-reporter, Attagene transcription factor profiling; actives raise or lower the signal. The essentials:
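Step one: transient transfection of HepG2 with reporter transcription units. Step two: 24 h chemical exposure. Step three: RNA extraction, RT-PCR, labelled fragment analysis by capillary electrophoresis; DMSO serves as baseline.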

Assay [10] is described as follows: ATG_BRE_CIS: Attagene CIS-FACTORIAL HepG2 Assay for human Bone Morphogenetic Protein (BMP) Response Element (BRE) (AID 2282933). Conditions: HepG2 BMP response element reporter, Attagene transcription factor profiling; actives raise or lower the signal. Summed up:
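Gain- or loss-of-signal was derived by bidirectional fitting against DMSO controls. The signal came from reporter mRNA, measured by RT-PCR and capillary electrophoresis, in HepG2 cells transiently carrying multiple reporter units and dosed for 24 h.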

In assay [11] the target is Transcription factor E2F1 (Homo sapiens) (UniProt Q01094). The experiment in a line: ATG_E2F_CIS: Attagene CIS-FACTORIAL HepG2 Assay for human E2F Transcription Factor 1 (AID 2282935). The settings on record: HepG2 Attagene cis-reporter, E2F reporter RNA transcripts; actives raise or lower the signal. The essentials:
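Total RNA from 24 h-treated, reporter-transfected HepG2 cells undergoes DNase I treatment, oligo(dT) reverse transcription, PCR and 6-FAM primer extension before capillary electrophoresis.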

A short description of assay [12]: ATG_E_Box_CIS: Attagene CIS-FACTORIAL HepG2 Assay for human Enhancer Box (E-box) (AID 2282936). The settings on record: HepG2 E-box cis-reporter transcription, actives raise or lower the signal. Summed up: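 DMSO served as negative control and baseline for bidirectional fitting. Human hepatoma HepG2 cells, transiently transfected with cis-reporter constructs, were dosed 24 h; reporter mRNA read by RT-PCR and capillary electrophoresis.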

Assay [13] in a line: ATG_M_61_CIS: Attagene CIS-FACTORIAL HepG2 Assay for M61 Transcription Factor (Internal Marker) (AID 2282937). The settings on record: HepG2 Attagene CIS-FACTORIAL M61 internal marker reporter; actives raise or lower the signal. Summed up:
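Transfect HepG2 with MRTUs; dose 24 h; isolate RNA; reverse-transcribe with DNase I treatment; PCR-amplify, FAM-label and cut with HpaI for 2 h at 37 C; resolve by CE. Bidirectional fitting against DMSO.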

A short description of assay [14]: ATG_EGR_CIS: Attagene CIS-FACTORIAL HepG2 Assay for human Early Growth Response 1 (EGR1) (AID 2282938). The settings on record: HepG2 Attagene CIS-FACTORIAL EGR reporter mRNA; actives raise or lower the signal. Summed up: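 After a 24 h treatment of transiently transfected HepG2 cells, total RNA was reverse-transcribed and reporter sequences PCR-amplified, labelled and run on capillary electrophoresis. Reporters sit under cis-regulatory promoters sensing endogenous factors.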

Assay [15] can be described thus: TOX21_p53_BLA_p2_viability: Viability Assessment in the Tox21 HCT-116 p53 Agonism Beta-lactamase Assay, Phase 2 (AID 2283591; active = hit-call score of the fitted dose curve at least 0.9, where 1 is the maximum;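 also: compound exposure lasted 16 h at 37 °C; actives lower the ATP signal meaning cytotoxicity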). Summed up: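 Cytotoxicity readout: CellTiter-Glo ATP luminescence, 30 min at room temperature, after the beta-lactamase read. Cells were HCT116 exposed 16 h at 37C to compounds pin-transferred at 217-fold dilution from DMSO stocks.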
A short description of assay [16]: TOX21_p53_BLA_p3_viability: Viability Assessment in the Tox21 HCT-116 p53 Agonism Beta-lactamase Assay, Phase 3 (AID 2283593; active = hit-call score of the fitted dose curve at least 0.9, where 1 is the maximum;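 also: cells exposed to compound for 16 h before reading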). The essentials:
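Cellular ATP was quantified by CellTiter-Glo luminescence, read after 30 min at room temperature. Beforehand, HCT116 cells (4000/well) received compound 5 h post-seeding, 217-fold diluted from DMSO, then incubated 16 h at 37C.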

Assay [17] has as its target Cellular tumor antigen p53 (Homo sapiens) (UniProt P04637). The experiment in a line: TOX21_p53_BLA_p3_ratio: Tox21 HCT-116 p53 Agonism Beta-lactamase Assay, Ratio, Phase 3 (AID 2283596; active = hit-call score of the fitted dose curve at least 0.9, where 1 is the maximum). Summed up: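 HCT116 p53-bla cells (4000/well) given compound in DMSO (217-fold dilution) after 5 h, incubated 16 h at 37C. CCF4-AM substrate 2 h at room temperature; 460/530 nm emission ratio, gain fitted against DMSO.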

Assay [18] can be described thus: TOX21_p53_BLA_p4_viability: Viability Assessment in the Tox21 HCT-116 p53 Agonism Beta-lactamase Assay, Phase 4 (AID 2283597; active = hit-call score of the fitted dose curve at least 0.9, where 1 is the maximum;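 also: hits lower the luminescence signal meaning cytotoxicity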). Summed up:
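We seeded HCT116 p53 reporter cells at 4000/well and waited 5 h. We then added compounds in DMSO at a 217-fold dilution and incubated for 16 h. Viability was read as CellTiter-Glo luminescence after 30 min at RT.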

Assay [19] in a line: CCTE_Harrill_HTTr_Viability_MCF7: CCTE's 6-hour Cell Viability Assessment for the High-Throughput Transcriptomics (HTTr) Platform, in MCF-7 cells cultured in DMEM + 10% fetal bovine serum, Harrill Lab (AID 2284010). The essentials: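 Membrane integrity was scored by high-content imaging of propidium iodide dye exclusion after a 6 h exposure across an eight-point dilution series. Data were fitted bidirectionally relative to DMSO as negative control and baseline.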

Assay [20] can be described thus: CCTE_Harrill_HTTr_Apoptosis_MCF7: CCTE's 6-hour Apoptosis Assessment for the High-Throughput Transcriptomics (HTTr) Platform, in MCF-7 cells cultured in DMEM + 10% fetal bovine serum, Harrill Lab (AID 2284011). Summed up: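 Read-out: CellEvent Caspase 3/7 Green signal by high content imaging, gain-of-signal indicating apoptosis. MCF-7 cells, DMEM + 10% FBS, eight-point dilution series, 6 h exposure. Curves fitted bidirectionally relative to DMSO negative control.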

Chain of Transcription factor E2F1 (Homo sapiens) (Q01094 whole entry, looked up): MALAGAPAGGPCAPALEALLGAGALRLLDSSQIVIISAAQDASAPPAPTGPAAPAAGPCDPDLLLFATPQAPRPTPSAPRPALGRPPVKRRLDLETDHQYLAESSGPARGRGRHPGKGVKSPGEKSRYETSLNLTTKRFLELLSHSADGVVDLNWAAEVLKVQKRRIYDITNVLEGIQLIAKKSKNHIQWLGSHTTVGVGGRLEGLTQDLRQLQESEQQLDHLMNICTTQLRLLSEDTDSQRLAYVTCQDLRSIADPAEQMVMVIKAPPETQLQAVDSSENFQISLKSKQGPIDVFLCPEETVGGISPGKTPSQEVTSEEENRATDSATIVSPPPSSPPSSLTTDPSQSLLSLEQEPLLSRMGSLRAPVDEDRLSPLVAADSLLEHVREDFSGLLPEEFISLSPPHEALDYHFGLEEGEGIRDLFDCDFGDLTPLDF
Chain of CCAAT/enhancer-binding protein beta (Homo sapiens) (P17676 whole entry, looked up): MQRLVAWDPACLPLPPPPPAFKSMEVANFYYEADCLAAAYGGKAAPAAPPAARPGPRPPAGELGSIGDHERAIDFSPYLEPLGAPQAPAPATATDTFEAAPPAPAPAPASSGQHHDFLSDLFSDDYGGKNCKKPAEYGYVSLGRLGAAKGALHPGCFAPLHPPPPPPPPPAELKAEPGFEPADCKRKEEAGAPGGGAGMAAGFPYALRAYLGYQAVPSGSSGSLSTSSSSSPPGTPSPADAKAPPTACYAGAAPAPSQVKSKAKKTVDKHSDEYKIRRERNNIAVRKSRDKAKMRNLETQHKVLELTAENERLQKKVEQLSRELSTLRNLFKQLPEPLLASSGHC
Chain of Cellular tumor antigen p53 (Homo sapiens) (P04637 whole entry, looked up): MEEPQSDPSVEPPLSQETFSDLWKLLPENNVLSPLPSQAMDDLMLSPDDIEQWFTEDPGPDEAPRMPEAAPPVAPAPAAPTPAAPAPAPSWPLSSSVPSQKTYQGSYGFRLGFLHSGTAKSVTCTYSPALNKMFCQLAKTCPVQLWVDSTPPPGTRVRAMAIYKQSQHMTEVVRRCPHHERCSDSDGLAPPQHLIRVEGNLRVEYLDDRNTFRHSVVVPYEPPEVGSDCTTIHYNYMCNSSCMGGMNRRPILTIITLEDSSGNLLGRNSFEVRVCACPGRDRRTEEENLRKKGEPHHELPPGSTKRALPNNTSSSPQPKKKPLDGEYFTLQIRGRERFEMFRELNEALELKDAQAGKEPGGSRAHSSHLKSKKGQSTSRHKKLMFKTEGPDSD
Chain of bovine Estrogen Receptor (ER), ESR1 (gene 407238) (P49884 whole entry, looked up): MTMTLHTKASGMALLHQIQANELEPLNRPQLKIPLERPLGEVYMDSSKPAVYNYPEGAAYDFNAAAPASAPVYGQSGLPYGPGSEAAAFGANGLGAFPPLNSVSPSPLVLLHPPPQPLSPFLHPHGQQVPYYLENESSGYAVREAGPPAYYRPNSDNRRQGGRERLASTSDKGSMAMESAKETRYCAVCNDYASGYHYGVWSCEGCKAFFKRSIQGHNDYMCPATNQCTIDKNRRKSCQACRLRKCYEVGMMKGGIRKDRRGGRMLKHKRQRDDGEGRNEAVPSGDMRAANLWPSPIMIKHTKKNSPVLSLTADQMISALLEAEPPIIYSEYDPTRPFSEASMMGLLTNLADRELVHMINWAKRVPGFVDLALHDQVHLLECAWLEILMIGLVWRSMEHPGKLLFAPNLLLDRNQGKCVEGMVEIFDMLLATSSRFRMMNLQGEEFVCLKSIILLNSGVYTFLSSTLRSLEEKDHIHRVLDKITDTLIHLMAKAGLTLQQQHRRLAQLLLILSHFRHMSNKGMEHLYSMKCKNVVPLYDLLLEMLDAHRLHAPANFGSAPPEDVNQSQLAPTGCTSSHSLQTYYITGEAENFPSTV
Chain of Estrogen receptor (Homo sapiens) (P03372 whole entry, looked up): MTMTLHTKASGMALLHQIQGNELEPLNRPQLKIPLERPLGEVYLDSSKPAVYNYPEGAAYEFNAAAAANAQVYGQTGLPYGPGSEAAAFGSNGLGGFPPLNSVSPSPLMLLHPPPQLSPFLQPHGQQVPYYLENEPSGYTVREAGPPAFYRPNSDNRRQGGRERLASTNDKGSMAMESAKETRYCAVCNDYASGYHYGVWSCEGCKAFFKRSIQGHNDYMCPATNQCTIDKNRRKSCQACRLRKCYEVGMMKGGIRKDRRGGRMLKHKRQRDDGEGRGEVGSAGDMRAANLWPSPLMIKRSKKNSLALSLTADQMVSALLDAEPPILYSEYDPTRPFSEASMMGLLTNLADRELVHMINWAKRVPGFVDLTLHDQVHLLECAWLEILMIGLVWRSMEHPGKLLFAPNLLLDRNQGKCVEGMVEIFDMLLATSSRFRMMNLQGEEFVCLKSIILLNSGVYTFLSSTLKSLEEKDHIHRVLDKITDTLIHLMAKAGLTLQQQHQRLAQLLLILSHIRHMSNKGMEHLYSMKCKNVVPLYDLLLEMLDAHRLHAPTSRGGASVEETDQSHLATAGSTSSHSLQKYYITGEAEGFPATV

For the compound `CC(C)(C)C(=O)C(=O)O`, the compound was called inactive in [1], in assay [2], in assay [3], in assay [4], in assay [5] and in [6].
As to `CCOC(=O)c1ccccc1`, the AC50 in assay [7] was 68.7 µM (active). The call in [8], in [9], in assay [10], in [11], in assay [12] and in assay [13] was inactive. The outcome in assay [14], in assay [15], in [3], in assay [16], in assay [17] and in assay [18] was inactive. For the same compound, the outcome in [4] was inactive.
With `CC(C)C1OCCN1CCOC(=O)NCCCCCCNC(=O)OCCN1CCOC1C(C)C` (stereo not drawn), the compound was classed as inactive in [15], in assay [3], in assay [16], in [18], in [4] and in assay [5]. In addition, the outcome in assay [6] was inactive.
As for `Oc1cccc2ccccc12`, the result in [7], in assay [9], in assay [10], in [11], in [12] and in assay [13] was inactive. In addition, the outcome in [14], in [15], in assay [3], in [16], in assay [18] and in assay [4] was inactive. Further, the call in assay [5], in [6], in assay [19] and in assay [20] was inactive. The AC50 in assay [8] was 100 µM (active).
Consider `CC/C=C\CCO`, for which the result in assay [7], in assay [8], in assay [9], in assay [10], in [11] and in [12] was inactive. The compound was classed as inactive in assay [13], in [14], in assay [3], in [4], in [5] and in [19]. Besides, in [20], the result was inactive.
On to `Cc1c(C(N)=O)cc([N+](=O)[O-])cc1[N+](=O)[O-]`, for which the result in assay [15], in assay [17], in [18], in assay [4], in assay [5] and in assay [6] was inactive.
For the compound `N#CCN(CC#N)CCN(CC#N)CC#N`, the result in [7], in assay [8], in assay [9], in assay [10], in [11] and in assay [12] was inactive. Also, the compound was classed as inactive in [13], in assay [14], in assay [16] and in assay [5].
For the compound `O=C(O)/C=C/C(=O)O`, the outcome in [7], in assay [8], in assay [9], in assay [10], in assay [11] and in assay [12] was inactive. Further, the outcome in [13], in [14], in [19] and in [20] was inactive.

For orientation: AC50 means the concentration at which the activity in the assay is half-maximal.
